Results on eleven compounds are retold here after PubChem BioAssay (NCATS).

SMILES strings stand for the structures. Records with an inconclusive call do not appear. Activity calls are given as the source filed them. The call rests on the fitted dose curve.

Chain of Peroxisome proliferator-activated receptor delta (Homo sapiens) (Q03181 whole entry, looked up): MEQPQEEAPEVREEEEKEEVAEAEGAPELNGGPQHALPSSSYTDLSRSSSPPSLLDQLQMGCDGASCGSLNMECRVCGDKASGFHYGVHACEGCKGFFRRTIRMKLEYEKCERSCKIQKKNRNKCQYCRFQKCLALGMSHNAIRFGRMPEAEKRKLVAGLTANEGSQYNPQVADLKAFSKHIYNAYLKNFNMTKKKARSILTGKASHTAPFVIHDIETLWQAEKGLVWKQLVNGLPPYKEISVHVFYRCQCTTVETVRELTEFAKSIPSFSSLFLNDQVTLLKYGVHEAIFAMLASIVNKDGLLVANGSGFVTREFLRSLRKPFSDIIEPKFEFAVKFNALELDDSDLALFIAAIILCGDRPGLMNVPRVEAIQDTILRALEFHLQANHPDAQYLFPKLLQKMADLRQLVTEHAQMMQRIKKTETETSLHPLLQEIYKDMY

This test addresses Peroxisome proliferator-activated receptor delta (Homo sapiens) (UniProt Q03181). Briefly: qHTS assay for small molecule agonists of peroxisome proliferator-activated receptor delta signaling (AID 588534). Particulars: HEK293T PPARdelta-UAS-bla, beta-lactamase ratio, 18 h; series mostly up to 76.7 µM. In outline:
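Titration series tested in agonist mode on beta-lactamase reporter cells; 18 hrs at 37 C after a 5 hr pre-incubation. Readout: CCF4 fluorescence, 2 hrs RT. Hill equation gives EC50 and maximal response.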
In general terms: Quantitative high-throughput screening tests each substance at several concentrations.
With `Cc1ccc(N(C)C)cc1`, the outcome was inactive.
To `CCCCCCCCO` belongs “inactive”; to `CCCCCCCC/C=C\CCCCCCCC(=O)O`, “inactive”; to `O=C1NC(=O)c2cc([N+](=O)[O-])ccc21`, “inactive”.
In the case of `CCN(Cc1ccccc1)c1ccccc1`, the outcome was inactive.
To `O=C(O[C@@H](C(=O)O)[C@@H](OC(=O)c1ccccc1)C(=O)O)c1ccccc1` belongs “inactive”; to `Oc1ccc2cc(SSc3ccc4cc(O)ccc4c3)ccc2c1`, “inactive”.
Regarding `C[C@H]1C[C@H]2[C@@H]3CCC4=CC(=O)C=C[C@]4(C)[C@@]3(F)[C@@H](O)C[C@]2(C)[C@@]1(O)C(=O)CO`, the result was inactive.
To `CCOC(=O)C1=NN(c2ccc(Cl)cc2Cl)C(C)(C(=O)OCC)C1` (stereo unspecified) belongs “inactive”; to `CCCCOCCOCCSC#N`, “inactive”.
To `Oc1ccc(O)c2c(O)cccc12` belongs “inactive”.
